High-throughput results (PubChem)
ADAM10 inh – inhibitors of human ADAM10; recombinant ADAM10, EDANS/DABCYL FRET peptide cleavage, 3 h; inhibition, % at 7 µM; hit rate 0.62% among 370,000;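 active means inhibition above a per-campaign cutoff equal to the mean of compounds falling between control-based bounds plus 3 SD, cut at about 20% in these data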;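 further: 0% = DMSO wells while the 100% control is not disclosed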
PLC-gamma1 inh – blocks human PLC-gamma1 enzyme activity; purified PLC-gamma1, fluorogenic substrate, fluorescence; inhibition, % at 12.2 µM; hit rate 0.84% among 370,000; P19174; in the data active means inhibition above about 9.5%
ADAM17 inh – ADAM17 inhibition, QFRET primary screen | recombinant ADAM17, EDANS/DABCYL FRET peptide cleavage | inhibition, % at 6.95 µM | hit rate 0.83% among 370,000;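 active means inhibition above the mean of compounds lying between control limits plus 3 SD, set per campaign, cut at about 8.5% in these data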;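 further: 0% = DMSO-only wells as the low control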
KLK7 zymogen act – proKLK7 (human) activation, primary screen. purified proKLK7, EDANS-DABCYL substrate fluorescence; 100% is mature enzyme control, 0% vehicle. AID 652039. hit rate 0.9% among 370,000. activation, % at 7 µM. P49862;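 active means activation above the mean of all tested compounds plus 3 SD, computed per campaign excluding outliers beyond control limits, cut at about 13% in these data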
Target sequence (P49862 whole entry, looked up): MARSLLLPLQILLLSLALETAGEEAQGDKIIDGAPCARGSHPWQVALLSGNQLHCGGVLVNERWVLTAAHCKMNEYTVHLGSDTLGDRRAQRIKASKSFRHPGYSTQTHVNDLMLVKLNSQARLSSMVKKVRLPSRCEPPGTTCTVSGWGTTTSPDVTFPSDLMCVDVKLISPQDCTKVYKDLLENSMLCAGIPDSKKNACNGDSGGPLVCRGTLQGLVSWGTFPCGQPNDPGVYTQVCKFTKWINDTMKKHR
PLC-beta3 inh – blocks human PLC-beta3 enzyme activity. Q01970. Purified PLC-beta3, fluorogenic substrate, fluorescence. inhibition, % at 12.2 µM. hit rate 0.18% among 370,000. AID 720704; in the data active means inhibition above about 11%;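 further: 0% = median of compound wells on plate and 100% = full blocker control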
ADAM10 confirm – human ADAM10 inhibition, confirmation; hit rate 1% among 2,100; AID 743208; shares compounds with ADAM10 inh; inhibition, % at 6.95 µM; ADAM10 QFRET peptide cleavage, EDANS fluorescence;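 active means inhibition above about 20% chosen separately for each screening run, limit read from the data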;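 further: 0% = DMSO wells and 100% = marimastat wells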
ADAM17 counter – ADAM17 inhibition, counter-screen for ADAM10 exosite hits | shares compounds with ADAM10 inh | ADAM17 QFRET peptide cleavage, EDANS fluorescence | inhibition, % at 6.95 µM | hit rate 0.5% among 2,100;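 active means mean triplicate inhibition above the solvent-only control wells' mean plus 3 SD, cut at about 12% in these data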;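 further: 0% = DMSO wells and 100% = marimastat wells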
ADAM10 counter – ADAM10 inhibition, counter-screen for ADAM17 exosite hits | shares compounds with ADAM17 inh | recombinant ADAM10, EDANS/DABCYL FRET peptide cleavage, 3 h | inhibition, % at 6.95 µM | hit rate 47% among 2,900 | AID 743256;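 active means mean inhibition over the triplicate runs exceeds the activity threshold set in the earlier primary screen, cut at about 20% in these data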;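 further: 0% = DMSO wells and 100% = marimastat wells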
ADAM17 confirm – human ADAM17 inhibition, confirmation | shares compounds with ADAM17 inh | recombinant ADAM17, EDANS/DABCYL QFRET peptide cleavage | inhibition, % at 6.95 µM | hit rate 65% among 2,900;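 active means mean inhibition across replicates above the hit cutoff set in the primary screen, cut at about 8.5% in these data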;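 further: 0% = DMSO wells and 100% = marimastat wells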
* = called active by the depositor. Shown are actives, neighbours in structure and some others; about 2.9% of the full set was active somewhere.

What do the screens show for `Cc1ccc(S(=O)(=O)N(CC(=O)N=Nc2c(O)[nH]c3ccccc23)c2ccc(C)c(C)c2)cc1`?
ADAM10 inh: 23*; PLC-gamma1 inh: 8; ADAM17 inh: 8.9*; KLK7 zymogen act: 0; PLC-beta3 inh: 8; ADAM10 confirm: 8; ADAM17 counter: 3; ADAM10 counter: 26*; ADAM17 confirm: 18*

How did CC(C)CC1C(=O)N(Cc2cn(CCC3OCCO3)nn2)CCS(=O)(=O)N1Cc1ccc(-c2ccc(F)cc2)cc1 (stereo not given) do in these assays?
ADAM10 inh: 25*; PLC-gamma1 inh: 1; ADAM17 inh: 11*; KLK7 zymogen act: 0; PLC-beta3 inh: 1; ADAM10 confirm: 7; ADAM17 counter: 3; ADAM10 counter: 31*; ADAM17 confirm: 17*

What do the screens show for `Cc1ccc(NC(=O)c2ccc3c(c2)OCCO3)cc1C`?
ADAM10 inh: 5; PLC-gamma1 inh: 4; ADAM17 inh: 1; KLK7 zymogen act: 1; PLC-beta3 inh: -4

What do the screens show for `O=C(COC(=O)c1ccc(Cl)c(S(=O)(=O)N2CCCCCC2)c1)Nc1ccccc1`?
ADAM10 inh: 20*; PLC-gamma1 inh: 3; ADAM17 inh: 10*; KLK7 zymogen act: 0; PLC-beta3 inh: 1; ADAM10 confirm: 12; ADAM17 counter: 3; ADAM10 counter: 49*; ADAM17 confirm: 27*

Results for Cc1cc(N2CCN(C(C(=O)NC3CCCC3)c3ccco3)CC2)c2ccccc2n1 (stereo not given) ?
ADAM10 inh: -5; PLC-gamma1 inh: 0; ADAM17 inh: -2; KLK7 zymogen act: 1; PLC-beta3 inh: 1

What do the screens show for `C[C@@H]1CN([C@H](C)CO)C(=O)c2cc(NC(=O)Nc3ccc(C(F)(F)F)cc3)ccc2O[C@H]1CN(C)S(=O)(=O)c1cccs1`?
ADAM10 inh: 29*; PLC-gamma1 inh: 3; ADAM17 inh: 13*; KLK7 zymogen act: 0; PLC-beta3 inh: 3; ADAM10 confirm: 4; ADAM17 counter: 2; ADAM10 counter: 49*; ADAM17 confirm: 33*

How did S=C(NCCC(c1ccccc1)c1ccccc1)Nc1ccccc1Cl do in these assays?
ADAM10 inh: 20; PLC-gamma1 inh: 0; ADAM17 inh: 8; KLK7 zymogen act: 0; PLC-beta3 inh: 0

How did O=[N+]([O-])c1ccc(Cl)c2c1C1C=CCC1C(c1ccccn1)N2 (stereo not given) do in these assays?
ADAM10 inh: -6; PLC-gamma1 inh: -1; ADAM17 inh: 2; KLK7 zymogen act: 0; PLC-beta3 inh: -5

What do the screens show for `Cc1ccc(Oc2cc(NC(=O)CCCn3nc([N+](=O)[O-])cc3C)cc([N+](=O)[O-])c2)cc1`?
ADAM10 inh: 23*; PLC-gamma1 inh: 3; ADAM17 inh: 13*; KLK7 zymogen act: 0; PLC-beta3 inh: 4; ADAM10 confirm: 6; ADAM17 counter: 3; ADAM10 counter: 32*; ADAM17 confirm: 18*

How did C[C@H]1COc2cc(Br)ccc2S(=O)(=O)N1Cc1cn(Cc2ccccc2)nn1 do in these assays?
ADAM10 inh: -6; PLC-gamma1 inh: 1; ADAM17 inh: -3; KLK7 zymogen act: 0; PLC-beta3 inh: 2

What do the screens show for `O=C1CCCN1c1ccc(S(=O)(=O)NCCOc2ccccc2)cc1`?
ADAM10 inh: 7; PLC-gamma1 inh: 2; ADAM17 inh: -1; KLK7 zymogen act: -1; PLC-beta3 inh: -1

How did CCOC(=O)NN1C(=O)c2ccccc2NC1c1ccc(OC)cc1OC (stereo not given) do in these assays?
ADAM10 inh: inactive; PLC-gamma1 inh: -346; ADAM17 inh: -221; KLK7 zymogen act: 12; PLC-beta3 inh: -424

How did C=C(C)COc1ccc(-c2[nH]ncc2-c2ccccc2)c(O)c1 do in these assays?
ADAM10 inh: 24*; PLC-gamma1 inh: 3; ADAM17 inh: 11*; KLK7 zymogen act: 0; PLC-beta3 inh: 3; ADAM10 confirm: 7; ADAM17 counter: 3; ADAM10 counter: 34*; ADAM17 confirm: 17*

How did Cc1ccc(-c2onc(C)c2C)cc1S(=O)(=O)N1CCOc2ccccc21 do in these assays?
ADAM10 inh: 21*; PLC-gamma1 inh: 6; ADAM17 inh: 14*; KLK7 zymogen act: 0; PLC-beta3 inh: -7; ADAM10 confirm: 6; ADAM17 counter: 2; ADAM10 counter: 8; ADAM17 confirm: 6

What do the screens show for `O=S1(=O)c2ccc(N3CCN(Cc4ccccc4F)CC3)cc2Oc2ccccc2CN1Cc1cn(Cc2ccc(C(F)(F)F)cc2)nn1`?
ADAM10 inh: -15; PLC-gamma1 inh: -1; ADAM17 inh: -4; KLK7 zymogen act: 0; PLC-beta3 inh: -2

Results for COc1ccc(S(=O)(=O)Nc2ccc(Nc3ccccc3)cc2)cc1 ?
ADAM10 inh: 21*; PLC-gamma1 inh: 7; ADAM17 inh: 12*; KLK7 zymogen act: 0; PLC-beta3 inh: -4; ADAM10 confirm: 7; ADAM17 counter: 1; ADAM10 counter: 13; ADAM17 confirm: 11*

How did C[C@H]1C2CC(OC(=O)Nc3cccc(C(F)(F)F)c3)C(C2)[C@H]2CCCCN21 (stereo not given in full) do in these assays?
ADAM10 inh: -8; PLC-gamma1 inh: -1; ADAM17 inh: -5; KLK7 zymogen act: -1; PLC-beta3 inh: -3

Results for O=C(c1cccc(F)c1F)N1CCCC(c2nc(-c3cccs3)no2)C1 (stereo not given) ?
ADAM10 inh: -2; PLC-gamma1 inh: 0; ADAM17 inh: 0; KLK7 zymogen act: -1; PLC-beta3 inh: 0

Results for C[C@@H]1CN([C@H](C)CO)C(=O)c2cc(NC(=O)Nc3ccc(F)cc3)ccc2O[C@@H](C)CCCCO[C@H]1CN(C)S(=O)(=O)c1cccs1 ?
ADAM10 inh: 30*; PLC-gamma1 inh: 2; ADAM17 inh: 8.9*; KLK7 zymogen act: 0; PLC-beta3 inh: 6; ADAM10 confirm: 5; ADAM17 counter: 2; ADAM10 counter: 42*; ADAM17 confirm: 21*
